{
  "source": "the supplement of paper PMC6555819",
  "data": [
    {"test_system": "RARb:RXRa (NR concentration 270 nM, RXRa partner concentration 90 nM)", "assay": "PBM binding z-score (relative to random genomic background probes); higher = stronger binding; sequences stand for … in GC…GCGATTGACAGCGTAGAATGAAGG", "outline": "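Custom Agilent 4×180K protein-binding microarrays carried double-stranded probes. Their 34-nt variable regions held direct-repeat seeds, single-nucleotide variants, half-site ablations and random human genomic background sequences. Arrays were incubated 1 h with ligand-free nuclear receptor dimers in PBS pH 7.4, 2% milk, 0.02% Triton X-100, 1 mM DTT, 0.2 mg/mL BSA and 0.4 mg/ml salmon testes DNA. Antibodies against each partner (one per run) detected binding, and scanned fluorescence was regression-normalized. Binding z-scores use random background probes as reference.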", "values": [
      {"sequence": "CCTACTGGGCCATTCAGAGGTCATTTATCATATG", "PBM binding z-score": 2.79},
      {"sequence": "CCGAGTAGCTTATGGGGCATTCAGGCAACGGTGA", "PBM binding z-score": -0.266},
      {"sequence": "CCTACTGGGCCATTTAGAGGTCATTGATCATATG", "PBM binding z-score": 2.89},
      {"sequence": "CGAACGAGGGCATGAGTTGGTAGCAAATGCCGAT", "PBM binding z-score": 1.81},
      {"sequence": "TATACAGGTTCAAAGGCCAGAGTACGAATGTCGA", "PBM binding z-score": 2.2},
      {"sequence": "CCGACTCGGGCAAGGTTACCATAACGCACAGCCA", "PBM binding z-score": 1.33},
      {"sequence": "CCTACCGGGCCACGAAAGGTCATTGATTCAGTGA", "PBM binding z-score": 4.07},
      {"sequence": "TGAATGAGGTTAAAGATCAGAGAACGTGGCGTCG", "PBM binding z-score": 1.98},
      {"sequence": "TCCGCTAGGTCAACGATGGTCAGCTAATCTGCTA", "PBM binding z-score": 4.13},
      {"sequence": "GCGACTGGGGCAAAGCAGGTTACCAAAAGGTTGG", "PBM binding z-score": 1.02},
      {"sequence": "CCTACTGGGCCATCAGGTAATTGATATCAACGTT", "PBM binding z-score": 0.0726},
      {"sequence": "TCATATAAGTAAATGCTAGGTGAAAGTCCGATCT", "PBM binding z-score": 0.428},
      {"sequence": "CCGAGTAGGTTATGGGGCACTCAGGCAACGGTGA", "PBM binding z-score": 1.15},
      {"sequence": "TCTTGTAGATCATTAGAGGTTAAGAAAGTGCGCT", "PBM binding z-score": 1.01},
      {"sequence": "ATATGTAGGTTAAGGGTCATTGAGGTTGGTTCGC", "PBM binding z-score": 3.7},
      {"sequence": "ACTAGCAGGCCAAGGGGCACTCAAGATTAGTCCG", "PBM binding z-score": 1.09},
      {"sequence": "TAGCCGAGGTCAGATCGGGCCAGTATACGCTATA", "PBM binding z-score": 4.42},
      {"sequence": "GCGACAGGGGCAAAGCAGGTTACCATAAGGTTGG", "PBM binding z-score": 1.47},
      {"sequence": "CCTTACGGGTCACTGATAGGTTATAGCATTTGGA", "PBM binding z-score": 4.02},
      {"sequence": "CCTACTGGGCCCCGAAAGGTCATTGATTCAGTGA", "PBM binding z-score": 3.6},
      {"sequence": "ACTATTAGTTGACATAGGGCAACCGATACGACGC", "PBM binding z-score": 1.19},
      {"sequence": "CTTGCTAGGTCATGGTCAGCTAATCTACAGTATG", "PBM binding z-score": 3.66},
      {"sequence": "TCTTGTAGATCAAACGTTAAGAAAGCCGAAGCCT", "PBM binding z-score": -0.19},
      {"sequence": "GATACAGGGTCAGCTAGATGCCAGAGTATGGAAA", "PBM binding z-score": 3.98},
      {"sequence": "CGTACAGGGTCAGCTAGGCCAGAGTAGGGACGGC", "PBM binding z-score": 4.16},
      {"sequence": "ATCGAAAGGTCGAGGTGAGTCTAGAGAAAGGGAA", "PBM binding z-score": 4.31},
      {"sequence": "TATAGTTGGTCACGGAGGTCACACACGACGGGTA", "PBM binding z-score": 4.09},
      {"sequence": "CGAACGAGGGCATGAGTTGATAGTAAATGCCGAT", "PBM binding z-score": 1.94},
      {"sequence": "CCTACTGAGCCAAGGTCATTGATCAGTCAAAGCA", "PBM binding z-score": 3.15},
      {"sequence": "ATCTCTTGGTAAAGATAGTTCAGTGAATGCAAAT", "PBM binding z-score": 0.724},
      {"sequence": "TCTATTAGTTGAGTAGGGCAACCGAAACAGCGGA", "PBM binding z-score": 0.507},
      {"sequence": "TCATATAGGTAATACTGGTGAAAGTCGGCATCTA", "PBM binding z-score": 0.451},
      {"sequence": "GGAAAGAGGGCATTCGAGTTGATAGCATGGCGAT", "PBM binding z-score": 2.24},
      {"sequence": "TCTTGTATATCAATAGAGGTTAAGAAAGTGCGCT", "PBM binding z-score": 0.997},
      {"sequence": "TCTCGGAGGACAAGAAAGGTCAGAGCTCGACATC", "PBM binding z-score": 4},
      {"sequence": "CCTATTAGTTGACTATAAGGGCAACCGAAGCTCG", "PBM binding z-score": 1.25},
      {"sequence": "AGAACGAGGGCACGCTGAGTTGATAGGAGAGTAG", "PBM binding z-score": 2.37},
      {"sequence": "ACTATTAGTTGAGACGAGGGAAACCGATAGGTTG", "PBM binding z-score": -0.193},
      {"sequence": "GGAACGAGGGCAAGTTGAGAGCAGAGTTTGATGG", "PBM binding z-score": 2.74},
      {"sequence": "CGTCAAAGTTCAATTAAGGTAACGTAAAGCACGC", "PBM binding z-score": 4.78}
    ]}
  ]
}
